“And” between values parts separate entries of the source, which are not always exact repeats. Equal entries are not always repeated. Results filed as inconclusive are left out. The source holds several records for some structures; these can differ, active in one and inactive in another. The source made the active and inactive calls. Unless noted, the call rests on the fitted dose curve; in most records, active means well fitted curve in the direction sought with a large enough effect; inconclusive means small, poorly fitted or top-dose-only effect, or another doubt; inactive means no such curve, though single readings can be large; an effect the other way counts as inactive or inconclusive.
Legend:
[1] = AP1 Signaling Pathway (AID 357; active means well fitted curve in either direction with a large enough effect, not every such curve was filed as active;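 further: ME-180 reporter cells stimulated with EGF at its EC50 level; on the % scale 0 is the no-effect control and ±100 the full control effect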); conditions: ME-180 AP-1-bla reporter, EGF-induced, beta-lactamase ratio, 5 h
Summary of the method: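 Beta-lactamase reporter under AP-1 response element, ME-180 background. Stimulus: EC50 EGF. Compound exposure 5 h, 37 °C. Detection: CCF4, 2.5 h RT, 460/530 nm. Values: AC50 from titration.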

[2] = target: Cytochrome P450 1A2 (Homo sapiens) (UniProt P05177); assay: p450-cyp1a2 (AID 410; calls by dose curve; further: potency means the concentration at half of the fitted maximal effect;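 on activity change, negative = inhibition: -100% = full effect of reference inhibitor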)
Summary of the method: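 20nM CYP1A2, 100uM Luciferin-ME (=Km), 100mM KPO4; cpd 10 min RT; +NADPH regen, 60 min RT; stop/detect 20 min; luminescence. Normalized to furafylline 57 uM = full inhibition.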

[3] = NFAT Signaling Pathway (AID 444; active means well fitted curve in either direction with a large enough effect, not every such curve was filed as active;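 further: carbachol stimulus at about its EC50 of 1 µM final; on the % scale 0 is the no-effect control and ±100 the full control effect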); conditions: Jurkat NFAT-bla M1, carbachol, beta-lactamase ratio, 5 h
Summary of the method: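 Read-out: CCF4 FRET ratio (460 nm/530 nm) after 1 h RT dye loading, used for %activity and AC50 from titration series. Cells: Jurkat NFAT-β-lactamase/M1 line, treated with compound plus 1 uM carbachol for 5 h, 37 °C.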

[4] = Stat Signaling Pathway (AID 446; active means well fitted curve in either direction with a large enough effect, not every such curve was filed as active;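 further: ME-180 cervical cancer cells given 40 pM IL-6 alongside compound; SIE-controlled beta-lactamase reporter measured as 460/530 nm FRET emission ratio; on the % scale 0 is the no-effect control and ±100 the full control effect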); conditions: ME-180 (cervical carcinoma) SIE beta-lactamase reporter, IL-6 stimulated, 5 h
Summary of the method: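 FRET read-out (405 nm excitation, 460/530 nm emission) of a beta-lactamase reporter under a STAT-inducible element in ME-180 cervical carcinoma cells. Cells with compound receive 40 pM IL-6 for 5 h. Values are normalised to AC90 stimulation and AC90 JAK-inhibitor controls.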

[5] = target: Glucocorticoid receptor (Homo sapiens) (UniProt P04150); assay: GR-GFP Redistribution (AID 450;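 active means compounds whose dose series gives a full or clear partial fitted curve of increased nuclear translocation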; further: potency means the concentration at half of the fitted maximal effect); conditions: U2OS GR-GFP nuclear translocation, laser cytometry, 2 h
[6] = target: Glucocorticoid receptor (Homo sapiens) (UniProt P04150); assay: GR-EFC Redistribution (AID 451; calls by dose curve; further: potency means the concentration at half of the fitted maximal effect); conditions: CHO-K1 GR-EFC translocation, beta-gal luminescence, 2 h
Summary of the method: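 Translocation of GR-ED fusion to nuclear EA restores b-gal, read by luminescence after 1 h room-temperature detection. Engineered CHO-K1 biosensor cells, 1,000/well, exposed 2 h at 37 C to titrations up to 46 uM final.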

[7] = target: Mitogen-activated protein kinase 10 (Mus musculus) (UniProt Q61831); assay: JNK3 AlphaScreen Assay (AID 530; active means well fitted curve in either direction with a large enough effect, not every such curve was filed as active;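 further: kinase came from lysate of stimulated human HepG2 cells; signal reports phosphorylation of biotinylated GST-cJun 1-79 at Ser73 with 10 µM ATP; on the % scale 0 is the no-effect control and ±100 the full control effect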)
Summary of the method: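 Kinase buffer: 20 mM Tris-HCl pH 7.6, 10 mM MgCl2, 1 mM DTT, 0.1 mM Na3VO4, 0.01% Tween-20; ATP 10 uM. Substrate biotin-GST-cJun(1-79), enzyme from activated HepG2 lysates. Detection by Ser73 phospho-antibody AlphaScreen.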

[8] = target: 3',5'-cyclic-AMP phosphodiesterase 4B (Homo sapiens) (UniProt Q07343); assay: qHTS Assay for Inhibitors of PDE-IV (AID 607; active means well fitted activation curve with a large enough effect in the main read-out, with a control signal flat, not every such curve was filed as active; further: % of control where 0% means no effect)
Summary of the method: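 Cell-based read-out of cAMP via a modified cyclic nucleotide-gated channel and membrane potential dye (535/590 nm) in HEK293 cells expressing PDE4 endogenously. Compounds tested up to 22.9 uM final; 100 uM RO 20-1724 reference.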

[9] = qHTS Assay for Lipid Storage Modulators (AID 1519; calls by dose curve); conditions: Drosophila S3 cells, BODIPY lipid droplet/cell ratio, laser cytometry, cells loaded with oleic acid; for activity change, negative = inhibition: at 25.7 µM (top of the series)
Summary of the method: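 Cells seeded at 5,000 per well were treated with compounds over a concentration series and loaded with oleic acid (400 uM, as added). Lipid droplet fluorescence (488 nm excitation, 500-530 nm channel) was read by laser-scanning cytometry and normalized to 20 uM Triacsin C.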

[10] = target: ATP-dependent 6-phosphofructokinase (Trypanosoma brucei brucei) (UniProt O15648); assay: qHTS Assay to Find Inhibitors of T. brucei phosphofructokinase: hit validation (AID 492961)
Summary of the method: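 Measures ADP output of PFK (1.25 nM) at 0.1 mM ATP, 0.5 mM F6P, pH 8.0 TEA buffer with 5 mM MgCl2. No-enzyme wells define full inhibition; uninhibited enzyme wells define zero.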

[11] = target: Ubiquitin carboxyl-terminal hydrolase 1 (Homo sapiens) (UniProt O94782); assay: Inhibitors of USP1/UAF1: Pilot qHTS (AID 504865);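 further: rhodamine fluorescence freed from ubiquitin-rhodamine substrate followed over time; top concentration of the series differs between compounds; on the % scale 0 is the no-effect control and ±100 the full control effect; nearly all actives have a fitted effect of over 35% in size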
Summary of the method: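 USP1/UAF1 complex at 1 nM preincubated 15 min at room temperature with compound, then Ub-Rho substrate added at 150 nM final. Fluorescence (480/540 nm) read kinetically in 50 mM HEPES pH 7.8, 0.5 mM EDTA, 1 mM TCEP, 0.1 mg/ml BSA, 0.01% Tween-20.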

[12] = target: Luciferin 4-monooxygenase (Photinus pyralis) (UniProt P08659); assay: Biochemical firefly luciferase enzyme assay for NPC (AID 624030);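 further: purified P. pyralis luciferase at 10 nM with luciferin and ATP substrate; 0% = DMSO and -100% = full luciferase inhibition by PTC124 control; nearly all actives have a fitted effect of over 70% in size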
Summary of the method: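 Direct inhibition of firefly luciferase enzyme (10 nM final, 50 mM Tris Acetate) assessed by luminescence within 5 minutes. Percent activity scaled between DMSO and PTC124 positive control, with concentration-effect curves classified by fit quality and response.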

[13] = qHTS profiling for inhibitors of Plasmodium falciparum proliferation (AID 504749);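 further: 0% = DMSO vehicle and full inhibition = artemisinin control; nearly all actives have a fitted effect of over 60% in size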; conditions: P. falciparum in erythrocytes, SYBR Green DNA, 72 h, at 12.8 µM (top of the series)
Summary of the method: (§1)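 In a 72 h erythrocytic culture (37 C, humidified, 5% CO2) at 2.5% hematocrit and 0.3% starting parasitemia, compounds were tested; SYBR Green I in detergent lysis buffer stained parasite DNA overnight.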

AS120 = assay: as above; conditions: P. falciparum in erythrocytes, SYBR Green DNA, 72 h; series mostly up to 28.7 µM
Summary of the method: as §1

CP238 = assay: as above; conditions: P. falciparum in erythrocytes, SYBR Green DNA, 72 h; series mostly up to 12.8 µM
Summary of the method: as §1

CP265 = assay: as above; conditions: P. falciparum in erythrocytes, SYBR Green DNA, 72 h; series mostly up to 12.8 µM
Summary of the method: as §1

FAB9 = assay: as above; conditions: P. falciparum in erythrocytes, SYBR Green DNA, 72 h; series mostly up to 12.8 µM
Summary of the method: as §1

[14] = target: Guanine nucleotide-binding protein G(i) subunit alpha-1 (Homo sapiens) (UniProt P63096); assay: qHTS Assay for Inhibitors of RGS12 GoLoco Motif Activity (Green Fluorophore) (AID 879);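 further: 0% = labeled peptide with Gαi1 and full inhibition = labeled peptide alone without protein; negative values mean loss of peptide binding seen as reduced polarization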
Summary of the method: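 A drop in FITC polarization marked displacement of the FITC-tagged RGS12 GoLoco peptide (10 nM) from Gαi1 (50 nM). Compounds were incubated 10 min at room temperature in Tris pH 7.5 buffer containing 150 mM NaCl, 0.1 mM GDP and 0.05% NP40; unlabeled peptide titration served as control.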

[15] = target: Pyruvate kinase (Leishmania mexicana) (UniProt Q27686); assay: qHTS Validation Assay for Inhibitors of Leishmania Mexicana Pyruvate Kinase (AID 945);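 further: 0% = DMSO only neutral control wells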
Summary of the method: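 Read-out: luminescence from PKLight stop/detection reagent, data normalized to DMSO. Reaction: 0.2 nM E451W LmPYK, 0.5 mM PEP, 0.1 mM ADP, pH 7.2, 1 h room temperature.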

[16] = target: Pyruvate kinase PKM (Homo sapiens) (UniProt P14618); assay: qHTS Assay for Activators of Human Muscle Pyruvate Kinase (AID 954; active means well fitted curve in the direction sought with a large enough effect, not every such curve was filed as active;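 further: 0% = uninhibited enzyme and -100% = no enzyme or full thiadiazolimine inhibition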)
Summary of the method: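 ATP production by PKM2 detected via luciferase luminescence after 1 h room-temperature reaction (0.1 nM enzyme, PEP at Km 0.5 mM, ADP 0.1 mM, pH 7.2 imidazole buffer). Inhibition scaled to no-enzyme control; activation referenced to 0.3 nM enzyme wells.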

[17] = at 7.69 µM (top of the series) unless noted
[18] = measured here: cell count channel max response
[19] = measured here: lipid channel max response

Ubiquitin carboxyl-terminal hydrolase 1 (Homo sapiens), sequence (O94782 whole entry, looked up): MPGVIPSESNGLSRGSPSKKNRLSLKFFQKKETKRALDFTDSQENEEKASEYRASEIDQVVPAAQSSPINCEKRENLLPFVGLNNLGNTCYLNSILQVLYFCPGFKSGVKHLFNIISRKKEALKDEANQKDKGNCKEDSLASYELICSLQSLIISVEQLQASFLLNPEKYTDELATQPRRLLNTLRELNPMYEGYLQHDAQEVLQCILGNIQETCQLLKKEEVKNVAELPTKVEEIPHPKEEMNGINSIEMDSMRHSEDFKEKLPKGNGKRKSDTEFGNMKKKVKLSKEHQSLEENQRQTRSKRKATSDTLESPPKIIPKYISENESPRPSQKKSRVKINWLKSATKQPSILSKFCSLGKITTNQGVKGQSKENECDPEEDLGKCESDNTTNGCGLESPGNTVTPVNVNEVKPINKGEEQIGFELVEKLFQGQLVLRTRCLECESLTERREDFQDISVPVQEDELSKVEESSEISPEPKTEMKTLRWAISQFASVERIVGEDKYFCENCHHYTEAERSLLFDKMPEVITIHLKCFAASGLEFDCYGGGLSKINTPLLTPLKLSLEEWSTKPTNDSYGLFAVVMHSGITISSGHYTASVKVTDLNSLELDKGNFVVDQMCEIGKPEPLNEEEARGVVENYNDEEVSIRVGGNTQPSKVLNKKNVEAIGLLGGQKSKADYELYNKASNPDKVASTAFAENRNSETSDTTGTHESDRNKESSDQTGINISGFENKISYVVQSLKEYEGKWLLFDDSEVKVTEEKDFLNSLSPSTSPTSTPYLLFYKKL
Luciferin 4-monooxygenase (Photinus pyralis), sequence (P08659 whole entry, looked up): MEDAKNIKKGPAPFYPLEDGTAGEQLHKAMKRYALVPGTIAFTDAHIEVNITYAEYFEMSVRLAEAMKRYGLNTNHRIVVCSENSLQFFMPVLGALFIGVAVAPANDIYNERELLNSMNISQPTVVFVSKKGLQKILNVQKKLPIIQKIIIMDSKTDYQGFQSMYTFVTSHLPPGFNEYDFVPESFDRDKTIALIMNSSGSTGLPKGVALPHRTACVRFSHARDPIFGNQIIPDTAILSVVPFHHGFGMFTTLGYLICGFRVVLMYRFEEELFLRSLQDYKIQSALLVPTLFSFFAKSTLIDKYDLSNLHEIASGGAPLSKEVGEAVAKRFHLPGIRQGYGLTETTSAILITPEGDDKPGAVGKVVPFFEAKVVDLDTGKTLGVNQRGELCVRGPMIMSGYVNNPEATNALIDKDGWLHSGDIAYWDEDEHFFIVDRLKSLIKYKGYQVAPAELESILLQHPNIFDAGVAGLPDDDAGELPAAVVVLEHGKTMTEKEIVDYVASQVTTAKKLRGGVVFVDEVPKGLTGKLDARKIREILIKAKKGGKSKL
Cytochrome P450 1A2 (Homo sapiens), sequence (P05177 whole entry, looked up): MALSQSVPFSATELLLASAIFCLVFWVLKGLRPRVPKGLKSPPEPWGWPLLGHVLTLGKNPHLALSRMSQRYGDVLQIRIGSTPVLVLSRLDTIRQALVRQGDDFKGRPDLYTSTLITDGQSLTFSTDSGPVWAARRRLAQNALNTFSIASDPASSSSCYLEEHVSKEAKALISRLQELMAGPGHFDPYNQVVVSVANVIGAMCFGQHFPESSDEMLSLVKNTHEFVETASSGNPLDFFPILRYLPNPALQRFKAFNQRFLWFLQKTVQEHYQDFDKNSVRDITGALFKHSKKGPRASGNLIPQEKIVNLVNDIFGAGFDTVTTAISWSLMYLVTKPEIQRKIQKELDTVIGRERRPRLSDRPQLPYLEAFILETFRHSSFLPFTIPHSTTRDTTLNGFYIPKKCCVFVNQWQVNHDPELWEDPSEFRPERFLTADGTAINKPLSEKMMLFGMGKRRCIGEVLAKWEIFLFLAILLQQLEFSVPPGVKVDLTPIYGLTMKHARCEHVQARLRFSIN
ATP-dependent 6-phosphofructokinase (Trypanosoma brucei brucei), sequence (O15648 whole entry, looked up): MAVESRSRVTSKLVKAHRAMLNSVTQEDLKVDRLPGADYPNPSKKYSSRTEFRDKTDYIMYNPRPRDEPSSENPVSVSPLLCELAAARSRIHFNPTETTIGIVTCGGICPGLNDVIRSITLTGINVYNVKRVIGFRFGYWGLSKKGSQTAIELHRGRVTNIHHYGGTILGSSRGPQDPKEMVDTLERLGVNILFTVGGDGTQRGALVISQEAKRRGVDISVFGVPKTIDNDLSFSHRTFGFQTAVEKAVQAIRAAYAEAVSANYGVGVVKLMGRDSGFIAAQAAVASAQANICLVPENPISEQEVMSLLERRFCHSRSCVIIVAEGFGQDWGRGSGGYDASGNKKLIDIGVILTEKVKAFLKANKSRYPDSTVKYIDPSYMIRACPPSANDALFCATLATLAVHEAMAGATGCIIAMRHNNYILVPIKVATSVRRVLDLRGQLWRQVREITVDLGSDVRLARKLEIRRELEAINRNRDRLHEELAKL
3',5'-cyclic-AMP phosphodiesterase 4B (Homo sapiens), sequence (Q07343 whole entry, looked up): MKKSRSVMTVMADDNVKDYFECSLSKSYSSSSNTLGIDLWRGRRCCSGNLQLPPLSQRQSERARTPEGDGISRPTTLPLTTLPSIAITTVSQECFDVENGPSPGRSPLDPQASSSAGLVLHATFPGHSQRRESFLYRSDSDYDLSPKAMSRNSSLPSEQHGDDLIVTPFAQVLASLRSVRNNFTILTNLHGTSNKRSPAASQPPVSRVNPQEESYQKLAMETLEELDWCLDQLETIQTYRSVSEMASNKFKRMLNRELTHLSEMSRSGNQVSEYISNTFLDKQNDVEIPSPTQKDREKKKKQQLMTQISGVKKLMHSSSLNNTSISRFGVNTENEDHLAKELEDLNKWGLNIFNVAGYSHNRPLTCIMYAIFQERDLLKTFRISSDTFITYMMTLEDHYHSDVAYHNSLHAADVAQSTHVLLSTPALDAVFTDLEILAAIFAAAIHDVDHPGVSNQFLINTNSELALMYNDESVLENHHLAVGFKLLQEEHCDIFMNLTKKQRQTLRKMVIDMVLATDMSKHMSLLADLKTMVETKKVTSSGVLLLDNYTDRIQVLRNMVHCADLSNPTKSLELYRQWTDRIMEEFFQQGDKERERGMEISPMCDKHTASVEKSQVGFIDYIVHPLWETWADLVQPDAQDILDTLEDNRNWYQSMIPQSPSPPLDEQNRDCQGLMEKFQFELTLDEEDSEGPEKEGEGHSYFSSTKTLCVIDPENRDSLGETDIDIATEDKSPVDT
Glucocorticoid receptor (Homo sapiens), sequence (P04150 whole entry, looked up, the tested form may be a part): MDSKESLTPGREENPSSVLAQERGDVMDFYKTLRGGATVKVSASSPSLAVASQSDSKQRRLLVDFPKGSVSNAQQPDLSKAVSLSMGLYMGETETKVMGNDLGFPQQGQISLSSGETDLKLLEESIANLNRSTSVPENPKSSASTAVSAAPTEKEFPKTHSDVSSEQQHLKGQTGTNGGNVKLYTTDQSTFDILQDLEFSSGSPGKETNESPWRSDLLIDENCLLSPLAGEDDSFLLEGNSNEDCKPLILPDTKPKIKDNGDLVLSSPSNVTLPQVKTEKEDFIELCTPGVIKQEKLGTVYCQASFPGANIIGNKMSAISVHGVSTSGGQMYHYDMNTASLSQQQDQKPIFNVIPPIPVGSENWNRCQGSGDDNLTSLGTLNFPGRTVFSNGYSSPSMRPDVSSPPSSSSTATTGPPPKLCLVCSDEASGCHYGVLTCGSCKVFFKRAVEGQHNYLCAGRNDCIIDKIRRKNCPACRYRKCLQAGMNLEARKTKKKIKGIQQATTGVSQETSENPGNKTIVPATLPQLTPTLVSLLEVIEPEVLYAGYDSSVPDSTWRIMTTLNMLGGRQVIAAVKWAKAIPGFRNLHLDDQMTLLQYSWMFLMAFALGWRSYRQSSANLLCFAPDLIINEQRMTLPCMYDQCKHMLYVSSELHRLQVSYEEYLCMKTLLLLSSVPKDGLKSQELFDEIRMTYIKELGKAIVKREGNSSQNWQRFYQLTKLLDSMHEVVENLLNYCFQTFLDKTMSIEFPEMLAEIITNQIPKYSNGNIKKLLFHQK
Pyruvate kinase PKM (Homo sapiens), sequence (P14618 whole entry, looked up): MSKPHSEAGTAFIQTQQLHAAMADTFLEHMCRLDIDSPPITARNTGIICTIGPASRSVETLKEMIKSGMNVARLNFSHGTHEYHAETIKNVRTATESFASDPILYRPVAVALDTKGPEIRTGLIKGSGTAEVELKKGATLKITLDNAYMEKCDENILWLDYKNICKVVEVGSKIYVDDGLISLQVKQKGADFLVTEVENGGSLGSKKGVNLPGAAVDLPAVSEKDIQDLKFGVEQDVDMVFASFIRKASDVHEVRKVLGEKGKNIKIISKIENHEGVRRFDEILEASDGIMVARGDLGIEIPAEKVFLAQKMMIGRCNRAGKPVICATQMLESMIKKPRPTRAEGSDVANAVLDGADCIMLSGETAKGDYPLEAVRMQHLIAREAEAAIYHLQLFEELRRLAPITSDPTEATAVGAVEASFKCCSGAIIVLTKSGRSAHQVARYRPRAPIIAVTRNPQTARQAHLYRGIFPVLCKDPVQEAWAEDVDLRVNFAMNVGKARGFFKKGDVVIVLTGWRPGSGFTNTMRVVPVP
Pyruvate kinase (Leishmania mexicana), sequence (Q27686 2-499 E452W): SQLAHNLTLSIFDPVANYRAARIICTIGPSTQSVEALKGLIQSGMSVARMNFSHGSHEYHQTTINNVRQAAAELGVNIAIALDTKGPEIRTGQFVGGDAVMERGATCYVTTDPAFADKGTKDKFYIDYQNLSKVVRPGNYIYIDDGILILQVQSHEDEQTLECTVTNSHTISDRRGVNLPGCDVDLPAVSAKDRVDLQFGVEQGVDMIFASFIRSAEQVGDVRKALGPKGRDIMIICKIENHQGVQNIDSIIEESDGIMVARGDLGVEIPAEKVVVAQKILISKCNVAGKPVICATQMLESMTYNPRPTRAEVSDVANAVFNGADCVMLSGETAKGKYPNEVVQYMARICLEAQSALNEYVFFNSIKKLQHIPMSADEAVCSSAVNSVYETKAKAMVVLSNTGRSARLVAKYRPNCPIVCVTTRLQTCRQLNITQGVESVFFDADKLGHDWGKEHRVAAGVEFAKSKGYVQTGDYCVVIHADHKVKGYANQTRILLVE

CC(=O)Nc1c(I)c(C(=O)N[C@H]2[C@@H](O)[C@H](O)[C@H](CO)O[C@@H]2O)c(I)c(N(C)C(C)=O)c1I
inactive: activity change, negative = inhibition [1, 17] 9.89% [at 17.2 µM] | Potency [2] | activity change, negative = inhibition [3, 17] -0.843% [at 17.2 µM] | activity, negative = inhibition [4, 17] -3.76% [at 17.2 µM] | Potency [5] > 20.6 µM | Potency [6] > 20.6 µM | Potency [7] | Potency [8] | activity change, negative = inhibition [9] -0.4% | outcome [10] | Potency [11] | outcome [12] | activity, negative = inhibition ([13]; parasite line A) 8.5% | activity, negative = inhibition ([13]; parasite line B) 4.91% | Potency (AS120) | Potency (CP238) | Potency (CP265) | Potency (FAB9)
-5.12%: max response [9, 19]
-8.07%: max response [9, 18]

CN(N=O)C(=O)N[C@H]1[C@@H](O)[C@H](O)[C@H](CO)O[C@@H]1O
inactive: activity change, negative = inhibition [1, 17] 22% [at 17.2 µM] | Potency [2] | activity change, negative = inhibition [3, 17] 5.2% [at 17.2 µM] | activity, negative = inhibition [4, 17] -4.53% [at 17.2 µM] | Potency [5] > 20.6 µM | Potency [6] > 20.6 µM | Potency [7] | Potency [8] | activity change, negative = inhibition [9] -1.88% | outcome [10] | Potency [11] | outcome [12] | activity, negative = inhibition ([13]; parasite line A) 2.49% | activity, negative = inhibition ([13]; parasite line B) 8.62% | Potency (AS120) | Potency (CP238) | Potency (CP265) | Potency (FAB9)
-12.1%: max response [9, 18]
-12.9%: max response [9, 19]

CC(C)COC[C@H](CN(Cc1ccccc1)c1ccccc1)N1CCCC1
-26.5%: max response [9, 19]
inactive and 12.6 µM (active): Potency [2]
-16.9%: max response [9, 18]
inactive: activity change, negative = inhibition [1, 17] 15.1% [at 38 µM] | activity change, negative = inhibition [3, 17] -5.29% [at 38 µM] | activity, negative = inhibition ([4]; at 17.2 µM (top of the series)) -1.52% | activity, negative = inhibition ([4]; at 38 µM (top of the series)) -10.2% | Potency [5] > 46 µM and > 20.6 µM | Potency [6] > 46 µM and > 20.6 µM | Potency [7] | Potency [8] | Potency [14] | outcome [15] | outcome [16] | activity change, negative = inhibition [9] -12.4% | Potency [11]

O=c1[nH]c(=O)n([C@@H]2C[C@H](O)[C@H](CO)O2)cc1I
inactive: activity change, negative = inhibition [1, 17] 9.17% [at 17.2 µM] | Potency [2] | activity change, negative = inhibition [3, 17] 8.3% [at 17.2 µM] | activity, negative = inhibition [4, 17] 11.4% [at 17.2 µM] | Potency [5] > 20.6 µM | Potency [6] > 20.6 µM | Potency [7] | activity change, negative = inhibition [9] -3.3% | outcome [10] | Potency [11] | outcome [12] | activity, negative = inhibition ([13]; parasite line A) -1.96% | activity, negative = inhibition ([13]; parasite line B) 14.3% | Potency (AS120) | Potency (CP238) | Potency (CP265) | Potency (FAB9)
1.83%: max response [9, 19]
2.86%: max response [9, 18]

CN1Cc2c(N)cccc2[C@H](c2ccccc2)C1
inactive: activity change, negative = inhibition ([1]; at 17.2 µM (top of the series)) -6.53% | activity change, negative = inhibition ([1]; at 38 µM (top of the series)) -7.55% | activity change, negative = inhibition ([3]; at 17.2 µM (top of the series)) -6.69% | activity change, negative = inhibition ([3]; at 38 µM (top of the series)) -5.66% | Potency [5] > 46 µM and > 20.6 µM | Potency [6] > 46 µM and > 20.6 µM | Potency [7] | Potency [8] | outcome [15] | outcome [16] | activity change, negative = inhibition [9] 1.09% | Potency [11]
active: Potency [2] 31.6 µM and 6.31 µM
0.613%: max response [9, 19]
-0.662%: max response [9, 18]
